From PubChem BioAssay AID1159580 (chemical genetic matrix, 2015)
Screen size: about 5,500 compounds; about 2,000 (36%) were called active. Not shown: some 18% with an inconclusive outcome. Rule as the data show it: active = normalized growth mostly below about 0.91 (no sharp cut-off); inconclusive = no clear call, values can overlap the other calls; inactive = mostly above about 0.92. This is one part of the list.

Experiment: chemical genetic growth profiling, strain panel (AID 1159580);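 also: tested at 20 µM; growth read once vehicle control cultures reached saturation at 30 °C; 1 = growth at the plate median or of vehicle wells; lower values mean less growth of the strain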
Settings: growth OD
[1] = S. cerevisiae deletion strains, locus YAL013W, strain DEP1, active compounds read low
[2] = S. cerevisiae deletion strains, locus YBR229C, strain ROT2, active compounds read low
[3] = S. cerevisiae deletion strains, locus YDL101C, strain DUN1, active compounds read low
[4] = S. cerevisiae deletion strains, locus YDL134C, strain PPH21, active compounds read low
[5] = S. cerevisiae deletion strains, locus YDR150W, strain NUM1, active compounds read low
[6] = S. cerevisiae deletion strains, locus YEL061C, strain CIN8, active compounds read low
[7] = S. cerevisiae deletion strains, locus YGR078C, strain PAC10, active compounds read low
[8] = S. cerevisiae deletion strains, locus YHR030C, strain SLT2, active compounds read low
[9] = S. cerevisiae deletion strains, locus YHR087W, strain rtc3, active compounds read low
[10] = S. cerevisiae deletion strains, locus YJR043C, strain POL32, active compounds read low
[11] = S. cerevisiae deletion strains, locus YJR075W, strain HOC1, active compounds read low
[12] = S. cerevisiae deletion strains, locus YLR039C, strain RIC1, active compounds read low
[13] = S. cerevisiae deletion strains, locus YLR058C, strain SHM2 (second series), active compounds read low
[14] = S. cerevisiae deletion strains, locus YLR085C, strain ARP6, active compounds read low
[15] = S. cerevisiae deletion strains, locus YLR262C, strain YPT6, active compounds read low
[16] = S. cerevisiae deletion strains, locus YML094W, strain GIM5, active compounds read low
[17] = S. cerevisiae deletion strains, locus YMR219W, strain ESC1, active compounds read low
[18] = S. cerevisiae deletion strains, locus YMR263W, strain SAP30, active compounds read low
[19] = S. cerevisiae deletion strains, locus YNL153C, strain GIM3, active compounds read low
[20] = S. cerevisiae deletion strains, locus YNL298W, strain CLA4 (second series), active compounds read low
[21] = S. cerevisiae deletion strains, locus YNL322C, strain KRE1, active compounds read low
[22] = S. cerevisiae deletion strains, locus YNR030W, strain Alg12, active compounds read low
[23] = S. cerevisiae deletion strains, locus YPL055C, strain LGE1, active compounds read low
[24] = S. cerevisiae deletion strains, locus YPL241C, strain CIN2, active compounds read low
[25] = S. cerevisiae deletion strains, locus YPR135W, strain CTF4, active compounds read low

Measured: normalized growth

COC(=O)c1ccccc1CSc1nccc(C(F)(F)F)n1
active: [4] 0.86 | [8] 0.671 | [11] 0.882 | [12] 0.743 | [14] 0.661 | [15] 0.752 | [22] 0.861
inactive: [1] 0.963 | [2] 0.938 | S. cerevisiae deletion strains, locus YCL061C, strain MRC1, active compounds read low 0.956 | [3] 0.978 | [5] 0.939 | [6] 0.917 | [7] 0.927 | S. cerevisiae deletion strains, locus YGR229C, strain SMI1, active compounds read low 0.969 | [9] 0.913 | [10] 0.957 | S. cerevisiae deletion strains, locus YKL190W, strain CNB1, active compounds read low 0.931 | [13] 0.959 | [16] 0.946 | [17] 0.969 | [18] 0.975 | [19] 0.952 | [20] 0.895 | [21] 0.962 | [23] 0.849 | [24] 0.859 | [25] 0.657 | S. cerevisiae strains, strain wild type, active compounds read low 0.926

CCOC(=O)c1cnc2c(c(C)nn2C)c1Sc1nnc(SC)s1
inactive: S. cerevisiae deletion strains, locus YDL108W, strain KIN28, active compounds read low 0.899 | S. cerevisiae deletion strains, locus YDL214C, strain PRR2, active compounds read low 0.796 | S. cerevisiae deletion strains, locus YDR477W, strain SNF1, active compounds read low 0.719 | S. cerevisiae deletion strains, locus YGR040W, strain KSS1, active compounds read low 0.742 | S. cerevisiae deletion strains, locus YGR052W, strain FMP48, active compounds read low 0.847 | S. cerevisiae deletion strains, locus YHR079C, strain IRE1, active compounds read low 0.649 | S. cerevisiae deletion strains, locus YHR082C, strain KSP1, active compounds read low 0.779 | S. cerevisiae deletion strains, locus YHR205W, strain SCH9, active compounds read low 0.744 | S. cerevisiae deletion strains, locus YJL095W, strain BCK1, active compounds read low 0.69 | S. cerevisiae deletion strains, locus YJL128C, strain PBS2, active compounds read low 0.945 | S. cerevisiae deletion strains, locus YJL157C, strain FAR1, active compounds read low 0.739 | S. cerevisiae deletion strains, locus YJR066W, strain TOR1, active compounds read low 0.644 | S. cerevisiae deletion strains, locus YKL048C, strain ELM1, active compounds read low 0.902 | S. cerevisiae deletion strains, locus YKL067W, strain YNK1, active compounds read low 0.821 | S. cerevisiae deletion strains, locus YKL101W, strain HSL1, active compounds read low 0.865 | S. cerevisiae deletion strains, locus YLR133W, strain CKI1, active compounds read low 0.808 | S. cerevisiae deletion strains, locus YML070W, strain DAK1, active compounds read low 0.759 | S. cerevisiae deletion strains, locus YMR205C, strain PFK2 (second series), active compounds read low 0.859 | S. cerevisiae deletion strains, locus YNL020C, strain ARK1, active compounds read low 0.802 | S. cerevisiae deletion strains, locus YNL183C, strain NPR1, active compounds read low 0.715 | S. cerevisiae deletion strains, locus YOL136C, strain PFK27, active compounds read low 0.714 | S. cerevisiae deletion strains, locus YOR061W, strain CKA2, active compounds read low 0.813 | S. cerevisiae deletion strains, locus YOR119C, strain RIO1, active compounds read low 0.77 | S. cerevisiae deletion strains, locus YOR231W, strain MKK1, active compounds read low 0.701 | S. cerevisiae deletion strains, locus YPL031C, strain PHO85, active compounds read low 0.67 | S. cerevisiae deletion strains, locus YPL204W, strain HRR25, active compounds read low 0.667 | S. cerevisiae deletion strains, locus YPR106W, strain ISR1, active compounds read low 0.934 | S. cerevisiae deletion strains, locus YPR111W, strain DBF20, active compounds read low 0.928 | S. cerevisiae deletion strains, strain NNK1, active compounds read low 0.917
active: S. cerevisiae deletion strains, locus YAR019C, strain CDC15, active compounds read low 0.847 | S. cerevisiae deletion strains, locus YBL105C, strain PKC1, active compounds read low 0.872 | S. cerevisiae deletion strains, locus YBR135W, strain CKS1, active compounds read low 0.874 | S. cerevisiae deletion strains, locus YBR136W, strain MEC1, active compounds read low 0.867 | S. cerevisiae deletion strains, locus YBR160W, strain CDC28, active compounds read low 0.876 | S. cerevisiae deletion strains, locus YDL017W, strain CDC7, active compounds read low 0.875 | S. cerevisiae deletion strains, locus YDL028C, strain MPS1, active compounds read low 0.882 | [3] 0.911 | S. cerevisiae deletion strains, locus YDL132W, strain cdc53, active compounds read low 0.841 | S. cerevisiae deletion strains, locus YDR052C, strain DBF4, active compounds read low 0.89 | S. cerevisiae deletion strains, locus YDR054C, strain cdc34, active compounds read low 0.779 | S. cerevisiae deletion strains, locus YDR226W, strain ADK1, active compounds read low 0.871 | S. cerevisiae deletion strains, locus YER123W, strain YCK3, active compounds read low 0.615 | S. cerevisiae deletion strains, locus YER133W, strain GLC7, active compounds read low 0.657 | S. cerevisiae deletion strains, locus YFL009W, strain cdc4, active compounds read low 0.851 | S. cerevisiae deletion strains, locus YFL029C, strain CAK1, active compounds read low 0.845 | S. cerevisiae deletion strains, locus YFR003C, strain YPI1, active compounds read low 0.887 | S. cerevisiae deletion strains, locus YFR019W, strain FAB1, active compounds read low 0.73 | S. cerevisiae deletion strains, locus YFR028C, strain CDC14, active compounds read low 0.891 | S. cerevisiae deletion strains, locus YGR092W, strain DBF2, active compounds read low 0.431 | [8] 0.565 | S. cerevisiae deletion strains, locus YIL147C, strain SLN1, active compounds read low 0.857 | S. cerevisiae deletion strains, locus YJR016C, strain ILV3, active compounds read low 0.859 | S. cerevisiae deletion strains, locus YJR066W, strain TOR1 (second series), active compounds read low 0.497 | S. cerevisiae deletion strains, locus YKL193C, strain SDS22, active compounds read low 0.859 | S. cerevisiae deletion strains, locus YKL203C, strain TOR2, active compounds read low 0.683 | S. cerevisiae deletion strains, locus YLR113W, strain HOG1, active compounds read low 0.505 | S. cerevisiae deletion strains, locus YLR403W, strain SFP1, active compounds read low 0.549 | S. cerevisiae deletion strains, locus YMR001C, strain CDC5, active compounds read low 0.855 | S. cerevisiae deletion strains, locus YMR277W, strain FCP1, active compounds read low 0.852 | S. cerevisiae deletion strains, locus YNL006W, strain LST8, active compounds read low 0.881 | S. cerevisiae deletion strains, locus YNL161W, strain CBK1, active compounds read low 0.88 | S. cerevisiae deletion strains, locus YNL207W, strain RIO2, active compounds read low 0.844 | S. cerevisiae deletion strains, locus YNL222W, strain SSU72, active compounds read low 0.867 | S. cerevisiae deletion strains, locus YNL307C, strain MCK1 (second series), active compounds read low 0.596 | S. cerevisiae deletion strains, locus YOL078W, strain AVO1, active compounds read low 0.859 | S. cerevisiae deletion strains, locus YOR329C, strain SCD5, active compounds read low 0.872 | S. cerevisiae deletion strains, locus YPL153C, strain RAD53, active compounds read low 0.62 | S. cerevisiae deletion strains, locus YPL209C, strain IPL1, active compounds read low 0.886 | S. cerevisiae deletion strains, locus YPL256C, strain CLN2, active compounds read low 0.789 | S. cerevisiae deletion strains, locus YPR025C, strain CCL1, active compounds read low 0.879 | S. cerevisiae deletion strains, strain TSCII, active compounds read low 0.846

CCOC(=O)c1cnc2nc(SC)nn2c1N
inactive: [1] 0.997 | [2] 1 | [3] 0.955 | [4] 0.995 | [5] 0.968 | [6] 1 | [7] 0.971 | [8] 0.855 | [9] 0.994 | [10] 0.935 | [11] 0.984 | [12] 1.03 | [13] 0.994 | [14] 0.88 | [15] 1.01 | [16] 0.942 | [17] 0.993 | [18] 0.983 | S. cerevisiae deletion strains, locus YMR307W, strain GAS1, active compounds read low 0.909 | S. cerevisiae deletion strains, locus YNL128W, strain TEP1, active compounds read low 0.988 | [19] 0.956 | [20] 0.968 | [21] 0.998 | [22] 0.982 | [23] 0.942 | [24] 0.982 | [25] 0.894
